Only some compounds are listed: those with a hit (about 22% of all), similar ones and a draw of the others.
Cycloheximide cs: Cycloheximide Counterscreen for Small Molecule Inhibitors of Shiga Toxin | cell reporter, cycloheximide protein synthesis inhibition counterscreen | max response, % | 12% of 300,000 active | AID 2314, 2010; in the data active = max response mostly above about 13%, no sharp cut-off; inactive = mostly below about 14%; also: read at 38.3 µM for the half of the compounds with a filed dose; 0% is about no effect
Pf growth 96h: Primary qHTS for delayed death inhibitors of the malarial parasite plastid, 96 hour incubation; 6.9% of 320,000 active; AID 504834, 2011; Potency, µM (top dose mostly 28.7 µM), for the others: top-dose activity change, negative = inhibition, most hits filed as inhibitors; P. falciparum luciferase reporter growth, 96 h; also: potency is read from the fitted curve at half-maximal effect; % is scaled to controls: 0 for no effect and ±100 for the full control effect
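Luminescence readout: decreased luciferase signal marks inhibited growth of reporter-expressing P. falciparum in infected red cells (2% hematocrit, 0.05% parasitemia final), exposed to compound two generations (96 h, 37 C, 5% CO2).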
Pf growth 48h: Primary qHTS for delayed death inhibitors of the malarial parasite plastid, 48 hour incubation; P. falciparum luciferase growth in erythrocytes, 48 h; Potency, µM (titrated, usually from 28.7 µM), for inactives: at the top dose activity change, negative = inhibition, actives largely listed as inhibitors; 5.9% of 310,000 active; AID 504832, 2011; also: potency is read from the fitted curve at half-maximal effect; % is scaled to controls: 0 for no effect and ±100 for the full control effect
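In quantitative HTS format, infected erythrocytes bearing luciferase-reporter parasites were treated for a single generation at 37 C. Luminescence after adding detection reagent served as the growth measure.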
LmPK inh: qHTS Assay for Inhibitors of Leishmania Mexicana Pyruvate Kinase (LmPK). Potency, µM (top dose mostly 57.5 µM), inactives show at the highest dose activity change, negative = inhibition, hits mostly inhibitors. Q27686. AID 1721, 2009. 0.37% of 290,000 active. purified LmPK, Kinase-Glo ATP luminescence, 1 h; also: potency is read from the fitted curve at half-maximal effect; % is scaled to controls: 0 for no effect and ±100 for the full control effect
Target sequence (Q27686 whole entry, looked up): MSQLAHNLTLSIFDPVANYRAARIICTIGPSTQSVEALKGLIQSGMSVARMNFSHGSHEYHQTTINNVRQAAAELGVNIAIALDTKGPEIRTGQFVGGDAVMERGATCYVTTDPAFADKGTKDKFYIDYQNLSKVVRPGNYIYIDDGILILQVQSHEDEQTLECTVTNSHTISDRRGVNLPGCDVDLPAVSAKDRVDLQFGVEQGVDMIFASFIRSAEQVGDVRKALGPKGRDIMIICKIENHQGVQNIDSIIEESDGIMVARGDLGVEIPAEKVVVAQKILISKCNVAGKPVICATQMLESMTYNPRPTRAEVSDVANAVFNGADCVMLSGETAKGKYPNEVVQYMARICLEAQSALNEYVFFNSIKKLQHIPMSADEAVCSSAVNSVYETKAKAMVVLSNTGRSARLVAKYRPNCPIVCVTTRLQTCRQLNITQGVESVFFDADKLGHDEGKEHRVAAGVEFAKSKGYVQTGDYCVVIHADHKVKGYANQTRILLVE
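Pyruvate kinase activity monitored as ATP production (luciferase luminescence). Conditions: 0.1 nM enzyme, 0.5 mM PEP, 0.1 mM ADP, 1 h, RT; normalized against uninhibited and no-enzyme wells.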
Shiga toxin inh: A qHTS for Small Molecule Inhibitors of Shiga Toxin; Vero cells, Shiga toxin protein synthesis inhibition reporter; inhibition, % at 38.7 µM; 9.2% of 290,000 active; in the data active = inhibition mostly above about 28%, no sharp cut-off; inactive = mostly below about 43%; also: 0% is about no effect
An asterisk follows results filed as active; i = inactive; ? = inconclusive; . = no result shown; [ ] = dose if it differs, or a comment. Unless noted, calls follow the shape of the dose curve; as a rule, active = well fitted inhibition curve with a large enough effect; inconclusive = small, poorly fitted or top-dose-only effect, or another doubt; inactive = no such curve, though single readings can be large or run the other way.

SMILES | Cycloheximide cs | Pf growth 96h | Pf growth 48h | LmPK inh | Shiga toxin inh
O=C(Nc1ccccc1)N1CC=C(c2ccccc2)CC1 | 36.0* | . | 170.4% | -6.7% | 79.5*
O=C(Nc1nc2c(s1)CCCC2)c1ccc2ncsc2c1 | 40.6* | ? | -60.8% | -0.8% | 66.8*
COc1ccc(CN2CN(S(=O)(=O)c3cccs3)c3nc4ccccc4nc32)cc1 | 48.0* | ? | ? | 10.5% | 80.3*
Cc1nc2ccc(NC(=S)N3CCN(c4ccccn4)CC3)cc2nc1C | -4.2 | ? | 1.1% | 1.7% | -10.8
CCOc1ccccc1NC(=O)Nc1ccc2c(c1)OCO2 | 36.6* | 64.8% | 22.6% | 4.1% | 37.6*
C/C(=N/NC(=O)c1cccc(Br)c1)C1CC2CCC1C2 (stereo not drawn) | 47.4* | -9.2% | 13.0% | -7.0% | 37.8
COc1cc(C(=O)Nc2ccccc2-c2nc(-c3ccccc3)no2)cc(OC)c1OC | -3.6 | . | . | . | 20.3
Cc1cc2nc(-c3ccc(SCc4ccc(C(=O)O)cc4)nc3)[nH]c2cc1C | 37.1* | 1.5% | ? | 0.8% | 44.7*
Cc1ccc(-c2cc(C(=O)NCCCN3CCOCC3)c3ccccc3n2)cc1C | 8.3 | ? | -95.9% | 4.0% | 46.5*
NC(=O)C1CCN(c2cc(Cl)ccc2[N+](=O)[O-])CC1 | 6.0 | 5.6% | -5.1% | -2.2% | 11.4
CCOC(=O)C(C)Oc1ccc(C2NC(=O)NC(C)=C2C(=O)Nc2ccccc2C)cc1 (stereo not drawn) | 0.4 | ? | 10.4µM* | 6.7% | -0.7
Cc1ccc(NC2CCCN(C(=O)CN3C(=O)c4ccccc4C3=O)C2)cc1C (stereo not drawn) | -1.4 | 14.7µM* | ? | 0.0% | -4.6
CC(=O)Nc1ccc(S(=O)(=O)NNC(=S)NCc2ccco2)cc1 | -1.4 | ? | 0.2% | 0.7% | -14.1
COc1ccc(Cl)cc1C(=O)NNC(=O)CSc1nnnn1C | -5.8 | -2.2% | -17.7% | -5.5% | 23.2
CC(=O)N1c2ccc(S(=O)(=O)NCCC(=O)N(C)Cc3ccccc3)cc2CC1C (stereo not drawn) | -3.0 | 7.38µM* | 1.1% | -1.3% | 8.9
CC(C)(C)c1ccc(/C=N/NC(=S)Nc2cccnc2)cc1 | 16.2* | ? | ? | 3.6% | 61.0
COC(=O)C1=C(c2ccc3ccccc3c2)C[C@@H]2CC[C@H]1N2C(=O)N1CCOCC1 | . | ? | 0.0% | . | .
C/C(=N\NC(=O)c1ccc(NS(=O)(=O)c2cccs2)cc1)c1ccncc1 | 2.1 | 21.8%[5.75 µM] | 31.4%[5.75 µM] | 0.8% | 12.0
COC(=O)C1=C(c2ccc(F)cc2OCc2ccccc2)C[C@@H]2CC[C@H]1N2C(=O)N1CCC(C)CC1 | . | ? | 7.38µM* | . | .
COCCNC(=O)C(=O)N/N=C(\C)CC(=O)Nc1cccc(C(F)(F)F)c1 | 13.3 | -12.0% | 0.4% | 7.0% | 20.5
C/C=C/c1ccc(OCC(=O)OCC(=O)NC2CC2)c(OC)c1 | -5.8 | -1.2% | 22.3% | 1.7% | -7.4
Cc1ccc2c(c1)C1CN(C)CCC1N2S(=O)(=O)c1ccc(C(C)C)cc1 (stereo not drawn) | . | 7.38µM* | 4.65µM* | . | .
Cc1cc(=O)oc2cc(OCC(=O)N3CCN(C(=O)c4ccco4)CC3)ccc12 | -1.9 | 14.5% | 5.4% | -3.2% | -8.3
CCOC(=O)C1C(c2ccc(O)c(O)c2)NC(=S)NC1(O)C(F)(F)F (stereo not drawn) | 8.3 | 11.7µM* | 34.3% | -2.1% | -12.7
O=C(NC1CCCCC1)C(c1ccccc1)N(C(=O)c1cccs1)c1ccc2c(c1)OCO2 (stereo not drawn) | -2.5 | ? | ? | 0.9% | -12.0
SMILES | Cycloheximide cs | Pf growth 96h | Pf growth 48h | LmPK inh | Shiga toxin inh
Cc1ccc(Cl)c(OCC(=O)NCc2ccco2)c1 | 23.9* | . | 21.4% | 6.7% | 33.1
CCCS(=O)(=O)c1c(S(=O)(=O)CCC)c2cnccn2c1C(=O)c1ccc(F)cc1 | 1.3 | -19.9% | 13.1µM* | 3.4% | 3.8
COc1ccc(NC(=O)Nc2ccc3c(c2)OCO3)c(C)c1 | 65.9* | 14.6% | 53.8% | -5.4% | 82.4*
Clc1ccc(-c2nnc(SCc3ccon3)o2)c(Cl)c1 | 36.5* | . | 138.3% | ? | 60.6*
FC(F)(F)c1ccccc1/C=N/Nc1ccccn1 | 25.3* | 28.9% | -23.1% | -0.1% | 58.7*
Cn1c(Cn2c(=O)sc3ccccc32)nnc1SCC(=O)NCc1ccccc1Cl | 2.7 | -8.4% | 4.1% | 5.0% | 4.2
COc1cccc(N2CCN(C(=O)c3ccc(CS(=O)Cc4ccc(Cl)cc4)o3)CC2)c1 (stereo not drawn) | -0.5 | ? | -16.9% | -1.4% | 20.8
O=C(NC(O)C(=O)c1ccccc1)c1cccs1 (stereo not drawn) | -5.3 | 41.4% | . | -3.8% | -5.1
COc1ccc(-c2oc3ccccc3c2C(=O)OCc2ccccc2)cc1 | 31.0* | ? | 19.2% | 6.0% | 33.7*
Cc1cc(SCC(=O)c2cccs2)nc2ccccc12 | 42.3* | -7.1% | 26.6% | 3.6% | 73.4*
CC1CCN(C(=O)c2ccc(NC(=O)C3CCCO3)cc2)CC1 (stereo not drawn) | -2.2 | 14.7µM* | 12.5% | 0.9% | 5.0
CC(=O)c1cccc(NC(=O)c2cccc(NC(=O)c3ccco3)c2)c1 | 4.2 | -20.1% | -1.2% | -1.8% | .
Clc1ccc2ccc3cccnc3c2n1 | 5.3 | ? | ? | -0.6% | 50.8
Cc1nc2c(=O)n(C)c(=O)nc-2n(C)n1 | -10.9 | -9.4% | 0.329µM* | -0.4% | -2.7
COc1ccc(S(=O)(=O)N2Cc3ccccc3CC2C(=O)N2CCOCC2)cc1OC (stereo not drawn) | 0.7 | ? | -7.0% | 1.6% | -2.7
Cc1onc(C(=O)Nc2ccc(OC(F)(F)F)cc2)c1[N+](=O)[O-] | 57.2* | ? | 5.7% | -0.6% | 89.2*
CCOCCCn1c(=NC(=O)c2cccs2)c(C#N)cc2c(=O)n3cccc(C)c3nc21 | -2.5 | -6.7% | 1.85µM* | 1.6% | -6.0
Cc1cc(/C(N)=N/OC(=O)c2ccccc2Cl)no1 | 21.1* | i | 199.5% | 22.4µM* | 37.9*
Clc1ccc(-c2nc(Cc3ccccc3)no2)cc1 | 30.6* | ? | . | -1.7% | 38.4
O=C1CN(S(=O)(=O)c2cc(C(F)(F)F)ccc2Cl)CCN1 | . | -19.6% | 9.7% | . | .
CC(=O)c1c(C)[nH]c(C(=O)OCC(=O)c2c[nH]c3ccccc23)c1C | . | 74.8% | ? | . | .
COc1cc(C2CC(=O)Oc3ccc(C(C)(C)C)cc32)cc(OC)c1OC (stereo not drawn) | -1.6 | . | . | . | i
COc1ccc(-n2c(C)cc(C(=O)CN3C(=O)c4ccccc4C3=O)c2C)cc1 | 20.4* | ? | 0.7% | 3.9% | 39.7

Assay outcomes (PubChem BioAssay)
